# From the supplement of paper PMC13380429
# A number with no mark means an inactive call.
# Tested on: Vero E6 infected with SARS-CoV-2
# Assay: inhibition of SARS-CoV-2 cytopathic effect; higher = more antiviral protection, active = above 15
# Conditions: 10000 nM; 48 h
row,Compound,inhibition of SARS-CoV-2 cytopathic effect
1,Nc1ccncc1 [dalfampridine],1.18%
2,Cc1ccc(-c2cn3c4c(sc3n2)CCCC4)cc1 [pifithrin-cyclic],0.74%
3,NS(=O)(=O)c1ccc2c(c1)C1C=CCC1C(c1ccc(Br)cc1)N2 (stereo unspecified),-0.61%
4,CC[N+](CC)(CC(=O)Nc1c(C)cccc1C)Cc1ccccc1 [denatonium-benzoate],-0.4%
5,CC(C)(C)Nc1nc(Nc2ccc(C(N)=O)cc2)cc(N)c1C#N,-1.36%
6,CCCNC(C)C(=O)Nc1ccccc1C (stereo unspecified) [prilocaine],2%
7,CCOC(=O)C1=C[C@]2(CC)CCCN3CCc4c(n1c1ccccc41)[C@@H]32 [vinpocetine],-1.06%
8,CC(C)[C@](O)(c1ccc2cc(OC(F)F)c(OC(F)F)cc2c1)c1c[nH]nn1,6.8%
9,C[C@H](N/C(=N/C#N)Nc1cccc2ncccc12)c1ccccc1,1.97%
10,O=c1[nH]c(=O)n([C@H]2CCCO2)cc1F (racemic) [ftorafur],-2.89%
11,O=C(NCCN1CCCCC1)c1ccc(I)cc1 [N-[2-(piperidinylamino)ethyl]-4-iodobenzamide],-1.77%
12,Cc1cccc(C)c1NC(=O)[C@@H](C)N [tocainide],-4.59%
13,Nc1ncnc(Nc2ccc(Cl)cc2)n1 [chlorazanil],-2.14%
14,CS(=O)(=O)c1ccc(C2=C(c3ccccc3)C(=O)OC2)cc1 [rofecoxib],1.14%
15,O=C(O)/C=C/CO [trans-4-hydroxycrotonic-acid],4.35%
16,CN1CCN(CCCCN2C(=O)CN(/N=C/c3ccc(-c4ccc(Cl)cc4)o3)C2=O)CC1 [azimilide],-1.08%
17,CCCCN(CCCC)CC(O)c1cc(Cl)cc2c1-c1ccc(Cl)cc1/C2=C/c1ccc(Cl)cc1 (stereo unspecified) [lumefantrine],-1.35%
18,O=C(CCCCCCNC(=O)c1cnc(N(c2ccccc2)c2ccccc2)nc1)NO,-10.5%

row,Compound,inhibition of SARS-CoV-2 cytopathic effect
1,CC(=O)O[C@]1(C(C)=O)CC[C@H]2[C@@H]3C[C@H](C)C4=CC(=O)C=C[C@]4(C)[C@@]3(F)[C@@H](O)C[C@@]21C [fluorometholone-acetate],-0.24%
2,C[C@H](CCC(=O)O)[C@H]1CC[C@H]2[C@@H]3CC[C@@H]4C[C@H](O)CC[C@]4(C)[C@H]3C[C@H](O)[C@]12C [deoxycholic-acid],-0.42%
3,O=C1C=CC(=O)C2=C1C1c3ccccc3C2c2ccccc21,5.57%
4,CCCOC(C(=O)OC1CCN(C)CC1)(c1ccccc1)c1ccccc1 [propiverine],1.89%
5,NCCS(=O)(=O)O [taurine],-0.28%
6,"CCCC(O)C(CC)CO (stereo unspecified) [2-ethyl-1,3-hexanediol]",0.65%
7,CC[n+]1c(-c2ccccc2)c2cc(N)ccc2c2ccc(N)cc21 [homidium],6.13%
8,COc1cc(S(C)(=O)=O)ccc1Nc1nc2ccc(-c3ccc(NC(=O)[C@H](C)c4ccc(F)cc4)cc3)cn2n1,-4.51%
9,CC1C=CC=CCCC=CC=CC=CC=CC(OC2OC(C)C(O)C(N)C2O)CC2OC(O)(CC(O)C(O)CCC(O)CC(O)CC(O)CC(=O)OC(C)C(C)C1O)CC(O)C2C(=O)O (stereo unspecified) [nystatin],3.99%
10,CCCNCCc1ccc(NS(=O)(=O)c2ccc(OC(F)(F)F)cc2)cc1,-4.37%
11,O=C(O)c1ccc(O)c2ncccc12,1.28%
12,CC[C@@H]1C(=O)OC[C@@H]1Cc1cncn1C [pilocarpine],3.05%
13,c1cnc(SCc2cccnc2)nc1 [tasuldine],1.89%
14,CCOc1ccc(Cc2cc([C@@H]3O[C@H](SC)[C@@H](O)[C@H](O)[C@H]3O)ccc2Cl)cc1 [sotagliflozin],-3.65%
15,COc1cc2c(cc1OC)-c1cc3nc4ccccc4nc3n1C(C)(C)C2,-7.6%
16,CC(C)NCC(O)c1ccc(N)c(C#N)c1 (stereo unspecified) [cimaterol],4.49%
17,CCn1c(=O)c(-c2ccc(Cl)cc2Cl)cc2cnc(Nc3ccc(N4CCNCC4)c(F)c3)nc21,-4.65%
18,CCn1cc(C(=O)O)c(=O)c2cc(F)c(N3CCNC(C)C3)c(F)c21 (stereo unspecified) [lomefloxacin],-1.41%
